Experimental findings from PubChem BioAssay (NCATS) are described below.

Assay [1] can be described thus: NCATS anti-infectives library activity on HEK293 viability as a counter-qHTS vs the C. elegans viability qHTS (AID 1745854).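 Also: HEK293 cells exposed to compounds for 24 hr before the viability read.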 Put shortly: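 Cytotoxicity in human HEK293 cells is measured by ATP-dependent CellTiter-Glo luminescence following a 24 hr incubation with titrated library compounds at 37C. Top final concentration is 41.7 uM.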
The target in assay [2] is Metallo-beta-lactamase type 2 (Klebsiella pneumoniae) (UniProt C7C422). Nature of the assay: qHTS to identify inhibitors of the New Delhi Metallo-beta-lactamase (NDM): assay validation screen against the NCATS LOPAC Collection (AID 1794843).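 Also: nitrocefin turnover by NDM-1 measured as 485 nm absorbance at plateau; series mostly up to about 38 µM.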 Put shortly:
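NDM-1 at 2 nM final in 50 mM HEPES pH 7.0 with 1 uM ZnSO4 and 0.01% Tween20 was preincubated with library compounds in DMSO. Nitrocefin (50 uM stock) was then added, and absorbance at 485 nm was read at the kinetic plateau.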
Background: Quantitative high-throughput screening tests each substance at several concentrations.

For assay [3], the target named is Glutathione peroxidase 1 (Homo sapiens) (UniProt P07203). As to the kind of experiment: Primary qHTS Assay for Inhibitors of Recombinant Selenoprotein Glutathione Peroxidase 1 (GPX1) (AID 1845191). Also: nearly all actives have a fitted effect of over 65% in size. Put shortly: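 10 nM GPX1 + cpd, 30 min RT; start w/ 1 mM GSH, 0.5 mM cumene hydroperoxide, 0.5 mM NADPH, 100 nM GR, 0.01% BSA; buffer 50 mM Tris-HCl pH 7.5, 2 mM EDTA, 150 mM NaCl; Fl 340/450, 0 & 15 min.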

The target in assay [4] is Phospholipid hydroperoxide glutathione peroxidase GPX4 (Homo sapiens) (UniProt P36969). As to the kind of experiment: Primary qHTS Assay for Inhibitors of Recombinant Selenoprotein Glutathione Peroxidase 4 (GPX4) (AID 1845192). Also: nearly all actives have a fitted effect of over 65% in size. Put shortly: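 NADPH consumption, followed by fluorescence at 340/450 nm between 0 and 15 min, reports GPX4 activity via coupled glutathione reductase (100 nM). Enzyme 200 nM was pre-exposed to compound 30 min; 0.5 mM cumene hydroperoxide and 1 mM GSH served as substrates.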

Assay [5] in a line: Quantitative High-Throughput drug screen in 47 multiple myeloma cell lines against the NCATS MIPE library collection: AMO1_DSMZ cell viability assay (AID 1918927; also: nearly all actives have a fitted effect of over 30% in size; also: potency is read from the fitted curve at half-maximal effect). Put shortly:
(§1)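 CellTiter-Glo luminescence (ATP) after 48 h compound exposure, 37C/5% CO2; 500 cells/well; MIPE 4.0 approved/investigational drugs pinned in; DMSO = 100%, media only = 0% viability.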

Assay [6] can be described thus: Quantitative High-Throughput drug screen in 47 multiple myeloma cell lines against the NCATS MIPE library collection: ARP1_JJKsccF8 cell viability assay (AID 1918928; also: nearly all actives have a fitted effect of over 40% in size). Put shortly: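 Myeloma cells, 500 per well, were exposed to MIPE 4.0 drugs by pin transfer for 48 h at 37 °C, 5% CO2. Viability was read as ATP luminescence with CellTiter-Glo, normalised to DMSO-only (100%) and medium-only (0%) wells.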

Assay [7] is described as follows: Quantitative High-Throughput drug screen in 47 multiple myeloma cell lines against the NCATS MIPE library collection: ARD_JJKsccE7 cell viability assay (AID 1918929; also: potency is read from the fitted curve at half-maximal effect). An outline of the steps:
as §1

Assay [8] addresses Luciferin 4-monooxygenase (Photinus pyralis) (UniProt P08659). As to the kind of experiment: Primary firefly luciferase (FLuc) qHTS assay for identification of artifact compounds. (AID 1845220). Also: nearly all actives have a fitted effect of over 60% in size. To be noted: outcome: dose series up to 54.1 µM. An outline of the steps:
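FLuc 10 nM; luciferin 10 uM; ATP 10 uM; Tris-acetate pH 7.6, Mg-acetate 10 mM; 15 min RT preincubation; 5 min reaction; luminescence.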

Assay [9] can be described thus: Primary fluorescence-based thiol-reactive (MSTI) qHTS assay for identification of artifact compounds. (AID 1845221).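 Also: series mostly up to about 54 µM; thiol-reactive compounds lower the probe fluorescence signal; nearly all actives have a fitted effect of over 65% in size.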 An outline of the steps:
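Reactivity toward the thiol probe MSTI (4 uM) is scored by fluorescence at Ex/Em 525/598 nm after 1 h at room temperature. Acetyl-MSTI and MSTI define the activity scale.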

In assay [10] the test system is Nanoluciferase (engineered Oplophorus gracilirostris luciferase). Nature of the assay: Primary Nanoluciferase (NLuc) qHTS assay for identification of artifact compounds. (AID 1845222).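 Also: NLuc secreted into diluted conditioned medium of S16 cells; series mostly up to about 54 µM.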 An outline of the steps: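 NLuc from S16 cell medium (1:55) plus test compounds, 15 min, room temperature. Luminescence after Nano-Glo (1:100) addition, 5 min.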
Assay [11] in a line: Primary redox qHTS assay for identification of artifact compounds. (AID 1845223). An outline of the steps:
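Amplex Red (25 uM) and HRP (250 mU/mL) in HBSS, with compounds for 15 min, then 250 uM DTT for 30 min, room temperature, dark. Fluorescence 525/598 nm read; normalized to DMSO and 10 uM DA3003; Hill fit.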

A short description of assay [12]: Quantitative High-Throughput drug screen in 47 multiple myeloma cell lines against the NCATS MIPE library collection: Delta47_JCRB cell viability assay (AID 1918925; also: nearly all actives have a fitted effect of over 45% in size; also: potency is read from the fitted curve at half-maximal effect). An outline of the steps:
as §1

A short description of assay [13]: Quantitative High-Throughput drug screen in 47 multiple myeloma cell lines against the NCATS MIPE library collection: EJM_DSMZ cell viability assay (AID 1918926; also: nearly all actives have a fitted effect of over 30% in size; also: potency is read from the fitted curve at half-maximal effect). Put shortly: as §1
Assay [14] is described as follows: Quantitative High-Throughput drug screen in 47 multiple myeloma cell lines against the NCATS MIPE library collection: FR4_PLB cell viability assay (AID 1918924; also: nearly all actives have a fitted effect of over 35% in size; also: potency is read from the fitted curve at half-maximal effect). An outline of the steps:
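Primary qHTS used for cherry-picking: cells at 500/well, library compounds for 48 h (37C, 5% CO2), luminescent ATP assay.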

Assay [15] in a line: Viability counterscreen for antagonist of constitutive androstane receptor (CAR) against the NCATS DSHEA and TCM libraries (AID 1794837).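 Also: compound exposure lasted 24 h before viability reading.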 Put shortly:
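Cells: HepG2 line carrying CYP2B6 reporter and hCAR, seeded and attached 5 h. Then pin-transferred test substances plus agonist CITCO at 48 uM final; 24 h incubation; fluorogenic viability reagent, 1 h.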
On the technique in general: A counterscreen serves to expose hits that act by an unwanted route or on another target.

Assay [16] is described as follows: Viability counterscreen for agonist of constitutive androstane receptor (CAR) against the NCATS DSHEA and TCM libraries (AID 1794838).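 Also: HepG2 cells with CYP2B6 reporter and hCAR plus 0.75 µM PK11195 antagonist.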 Put shortly:
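Cell health was measured as CellTiter-Fluor signal in HepG2-CYP2B6-hCAR cells treated for 24 h with substances alongside the hCAR antagonist PK11195 (0.75 uM final).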

Assay [17] has as its target Nuclear receptor subfamily 1 group I member 3 (Homo sapiens) (UniProt Q14994). Nature of the assay: Primary qHTS for agonist of constitutive androstane receptor (CAR) against the NCATS DSHEA and TCM libraries (AID 1794839).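 Also: HepG2 cells expressing human CAR with a CYP2B6 reporter plus PK11195 antagonist; luciferase reporter luminescence read with ONE-Glo.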 Put shortly: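 qHTS, agonist mode: HepG2-CYP2B6-hCAR, 2,500 cells/well, 5 h attach; cpds + PK11195 0.75 µM final; 24 h, 37 °C, 5% CO2. Readouts: CellTiter-Fluor (405/540 nm), then ONE-Glo luminescence.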

Assay [18] is described as follows: HepG2 viability counterscreen (readout 2: ATP content) against the NCATS DSHEA and TCM libraries (AID 1794840). An outline of the steps:
(§2)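 Same wells read twice: first fluorescence from cleaved GF-AFC substrate (25 uM final, 30 min, 37C) for live-cell protease, then CellTiter-Glo luminescence after 30 min at room temperature for ATP. HepG2 cells were exposed ~24 h to substances.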

A short description of assay [19]: HepG2 viability counterscreen (readout 1: protease activity) against the NCATS DSHEA and TCM libraries (AID 1794841).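 Also: cells exposed to compounds for about 24 h before the protease read.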 Put shortly:
as §2

Records with an inconclusive call do not appear. Calls of active or inactive are those of the source. Calls follow the shape of the dose curve; as a rule, active = well fitted curve in the direction sought with a large enough effect; inconclusive = small, poorly fitted or top-dose-only effect, or another doubt; inactive = no such curve, though single readings can be large; an effect the other way counts as inactive or inconclusive.

Chain of Glutathione peroxidase 1 (Homo sapiens) (P07203 whole entry, looked up): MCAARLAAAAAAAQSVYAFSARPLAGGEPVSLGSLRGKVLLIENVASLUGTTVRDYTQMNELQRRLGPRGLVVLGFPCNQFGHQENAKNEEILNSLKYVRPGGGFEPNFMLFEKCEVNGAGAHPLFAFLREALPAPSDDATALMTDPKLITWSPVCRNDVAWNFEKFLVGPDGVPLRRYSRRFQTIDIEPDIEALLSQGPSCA
Chain of Metallo-beta-lactamase type 2 (Klebsiella pneumoniae) (C7C422 whole entry, looked up): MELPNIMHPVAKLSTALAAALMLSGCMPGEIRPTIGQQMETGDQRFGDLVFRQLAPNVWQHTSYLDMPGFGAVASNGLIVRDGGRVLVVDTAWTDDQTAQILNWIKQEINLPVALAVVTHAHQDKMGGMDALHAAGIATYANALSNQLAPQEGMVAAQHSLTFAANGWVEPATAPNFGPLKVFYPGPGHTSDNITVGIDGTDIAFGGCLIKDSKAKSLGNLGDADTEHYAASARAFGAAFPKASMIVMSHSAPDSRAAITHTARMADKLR
Chain of Phospholipid hydroperoxide glutathione peroxidase GPX4 (Homo sapiens) (P36969 whole entry, looked up): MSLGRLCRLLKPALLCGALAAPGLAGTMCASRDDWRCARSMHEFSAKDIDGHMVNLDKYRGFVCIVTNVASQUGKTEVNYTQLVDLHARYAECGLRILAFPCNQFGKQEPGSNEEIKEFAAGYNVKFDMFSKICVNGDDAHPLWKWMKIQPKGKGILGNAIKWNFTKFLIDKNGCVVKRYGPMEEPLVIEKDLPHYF
Chain of Nuclear receptor subfamily 1 group I member 3 (Homo sapiens) (Q14994 whole entry, looked up): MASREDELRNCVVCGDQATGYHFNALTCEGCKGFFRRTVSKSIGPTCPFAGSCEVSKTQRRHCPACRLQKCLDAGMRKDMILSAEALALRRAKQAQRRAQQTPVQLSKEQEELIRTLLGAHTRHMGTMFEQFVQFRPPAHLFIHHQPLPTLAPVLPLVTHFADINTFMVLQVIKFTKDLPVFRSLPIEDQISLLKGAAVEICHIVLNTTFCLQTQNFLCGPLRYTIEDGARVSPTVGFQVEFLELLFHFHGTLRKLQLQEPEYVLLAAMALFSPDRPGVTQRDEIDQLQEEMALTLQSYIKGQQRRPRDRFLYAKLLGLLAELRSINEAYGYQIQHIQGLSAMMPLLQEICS

With `CC(C)Cc1ccc(C(C)C(=O)O)cc1` (stereo not given), the Potency entry in assay [1], in assay [3], in [4], in assay [5], in [6] and in assay [7] was “inactive” in each case. For the same compound, in assay [2], the compound was called inactive.

Consider `Cc1ccc(-c2cc(C(F)(F)F)nn2-c2ccc(S(N)(=O)=O)cc2)cc1`, for which the call in [2], in [8], in assay [9], in [10] and in assay [11] was inactive. Moreover, the Potency entry in [3], in [4], in assay [13], in assay [5], in [6] and in assay [7] was “inactive” in each case. Further, in assay [12], the Potency is 16.6 µM (active).

On to `CN(C)CCCN1c2ccccc2CCc2ccc(Cl)cc21`, for which the Potency result in assay [1], in [3] and in [4] was “inactive” throughout. In assay [2], the compound was classed as inactive. Besides, the Potency in [14] was 1.18 µM (active); in assay [13], 0.264 µM (active); in assay [5], 1.05 µM (active); in [7], 8.33 µM (active).

With `NS(=O)(=O)c1cc2c(cc1Cl)NCNS2(=O)=O`, the Potency result in assay [1], in assay [3], in assay [4], in [12], in [6] and in assay [7] was “inactive” throughout. Further, the outcome in [2] was inactive.

Consider `Nc1nc2c(ncn2COC(CO)CO)c(=O)[nH]1`, for which the Potency result in assay [1], in assay [3] and in assay [4] was “inactive” in each case. Further, the outcome in assay [2] was inactive. Further, the Potency in assay [14] was 26.4 µM (active); in assay [13], 14.8 µM (active); in assay [5] it was 13.2 µM (active); in [7], 4.18 µM (active).

In the case of `CC(C)(Oc1ccc(C2CC2(Cl)Cl)cc1)C(=O)O` (stereo not given), the Potency result in [1], in assay [3], in assay [4], in assay [13], in assay [5] and in assay [7] was “inactive” throughout. In assay [2], the compound was classed as inactive.

As for `Nc1ccn([C@H]2CC[C@@H](CO)O2)c(=O)n1`, the Potency entry in assay [1], in assay [3], in assay [4], in assay [14], in assay [5] and in assay [6] was “inactive” throughout. Also, in [7], the Potency result is “inactive”. Also, in assay [2], the outcome was inactive.

`CN1CCN2c3ccccc3Cc3ccccc3C2C1` (stereo not given): the call in assay [2] was inactive. For the same compound, the Potency entry in [3] and in assay [4] was “inactive” in each case.

For `CC(C)NCC(O)COc1ccc(CCOCC2CC2)cc1` (stereo not given), the compound was called inactive in assay [2]. Also, the Potency result in assay [3] and in [4] was “inactive” each time.

Consider `Cn1c(=O)c2c(ncn2C)n(C)c1=O`, for which the result in [15], in assay [16], in assay [17], in assay [18] and in assay [19] was inactive. Moreover, the Potency result in assay [3], in assay [4], in [13], in [5], in assay [6] and in [7] was “inactive” throughout.

In the case of `O=C(c1ccc(F)cc1)C1CCN(CCn2c(=O)[nH]c3ccccc3c2=O)CC1`, the compound was called inactive in assay [2], in assay [8], in assay [9], in assay [10] and in assay [11]. Also, the Potency result in assay [3], in assay [4], in assay [14], in assay [13], in [5] and in assay [6] was “inactive” in each case.
